Reference: PubChem BioAssay (Tox21)
Values without a mark were called inactive. Calls of active or inactive are those of the source. Calls come from the whole dose curve.

Target: Androgen receptor (Homo sapiens) (UniProt P10275)
Experiment: qHTS assay to identify small molecule agonists of the androgen receptor (AR) signaling pathway in the presence of an antagonist (AID 1259381); note: nearly all actives have a fitted effect of over 15% in size
Conditions: MDA-kb2 MMTV-luciferase, AR agonist + nilutamide, 16 h; series mostly up to 42.5 µM; activation: at the top concentration
Excerpt: National Center for Advancing Translational Sciences [NCATS] NIH Chemical Genomics Center [NCGC] U.S. Environmental Protection Agency [EPA] National Institutes of Environmental Health Sciences [NIEHS] National Toxicology Program [NTP] Assay overview: Androgen receptor (AR) is an important member of nuclear receptor family. Its signaling plays a critical role in AR-dependent prostate cancer and other androgen related diseases. Considerable attention has been given in the past decades to develop methods to study and screen for the environmental chemicals that have the potential to interfere with metabolic homeostasis, reproduction, developmental and behavioral functions. Therefore AR binding assay for screening against androgen agonists and antagonists can be used to identify potential endocrine disruptors. MDA-kb2 cells (from ATCC, deposited by Wilson et al.) are human breast carcinoma cells that were stably transfected with a luciferase reporter gene under control of the MMTV promoter that contains response elements for both androgen receptor (AR) and glucocorticoid receptor (GR). This particular screening for measuring luciferase reporter gene activity using MDA-kb2 cells against Tox21 10K library compounds is a confirmation study on agonist mode screening in the presence of AR-antagonist compound (Nilutamide) at 3.0uM final concentration.
Assay Protocol Summary: MDA-kb2 cells (cells cultured without CO2) were dispensed at 3,000 cells/well in 4uL of culture medium into white wall/solid-bottom 1536-well plates (Corning Life Sciences, Corning, NY) using a Multidrop Combi (Thermo Fisher Scientific Inc., Waltham, MA) dispenser. The assay plates were incubated at 37C and 0% CO2 for 5hr. One uL of 3.0uM (final concentration) Nilutamide or assay buffer was added using two separate tips of Flying Reagent Dispenser (FRD, Aurora Discovery, San Diego, CA). Then 23nL of compounds dissolved in DMSO at 15 concentrations and positive controls were transferred to the assay plates using a Pintool station (Wako, San Diego, CA). The assay plates were incubated at 37C and 0% CO2 for 16hr. For luciferase read, 4uL/well ONE-Glo reagent (Promega Corporation, Madison, WI) was added to each well of the assay plates using FRD. After 30min incubation at room temperature, the luminescence signal was measured using a ViewLux plate reader (PerkinElmer, Shelton, CT).
% is set by controls: 0 for no effect and ±100 for the full control effect; potency is the fitted concentration of half-maximal effect.

Chain of Androgen receptor (Homo sapiens) (P10275 whole entry, looked up): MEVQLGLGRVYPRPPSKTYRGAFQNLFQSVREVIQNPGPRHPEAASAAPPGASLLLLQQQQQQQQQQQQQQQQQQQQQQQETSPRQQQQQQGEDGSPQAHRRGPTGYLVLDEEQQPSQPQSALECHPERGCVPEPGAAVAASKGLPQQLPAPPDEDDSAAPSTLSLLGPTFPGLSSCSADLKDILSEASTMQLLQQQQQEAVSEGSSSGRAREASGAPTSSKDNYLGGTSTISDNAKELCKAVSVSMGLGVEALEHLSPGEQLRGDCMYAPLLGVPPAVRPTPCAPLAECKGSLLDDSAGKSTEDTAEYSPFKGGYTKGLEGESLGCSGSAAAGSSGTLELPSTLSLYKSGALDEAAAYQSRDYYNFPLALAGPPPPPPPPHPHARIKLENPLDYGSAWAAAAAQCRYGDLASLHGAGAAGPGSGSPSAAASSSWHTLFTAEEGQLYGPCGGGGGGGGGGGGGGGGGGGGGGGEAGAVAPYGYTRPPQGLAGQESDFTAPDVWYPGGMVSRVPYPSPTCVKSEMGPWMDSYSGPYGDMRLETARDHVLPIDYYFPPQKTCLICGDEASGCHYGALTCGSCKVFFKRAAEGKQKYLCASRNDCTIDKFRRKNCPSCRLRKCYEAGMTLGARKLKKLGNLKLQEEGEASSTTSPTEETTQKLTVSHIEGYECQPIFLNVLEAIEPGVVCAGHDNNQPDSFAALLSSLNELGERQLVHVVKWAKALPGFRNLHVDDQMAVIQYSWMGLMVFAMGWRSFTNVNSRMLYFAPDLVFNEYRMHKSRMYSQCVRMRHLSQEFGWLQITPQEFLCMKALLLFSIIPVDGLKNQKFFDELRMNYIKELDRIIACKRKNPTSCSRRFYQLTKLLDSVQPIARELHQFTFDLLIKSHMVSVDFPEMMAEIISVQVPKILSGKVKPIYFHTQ

Structure (SMILES) | activation | Potency
Cc1coc2ccccc2c1=O | 1.43% | 
COCCOC[C@H](CC1(C(=O)NC2CCC(C(=O)O)CC2)CCCC1)C(=O)Oc1ccc2c(c1)CCC2 (stereo not given in full) | -1.36% [at 92.4 µM] | 
NS(=O)(=O)Cc1noc2ccccc12 | -0.0281% | 
CCN(Cc1ccccc1)c1ccccc1 | -6.22% [at 92.4 µM] | 
CCOC(=O)COc1cc(-n2ncc(C(F)(F)F)c(C)c2=O)c(F)cc1Cl | -0.0631% [at 92.4 µM] | 
CO[C@@]1(NC(=O)CSC[C@@H](N)C(=O)O)C(=O)N2C(C(=O)O)=C(CSc3nnnn3C)CS[C@@H]21 | -0.208% | 
O=[N+]([O-])c1cncn1CCN1CCOCC1 | -0.052% | 
Cc1ccc(C(=O)c2ccc(CC(=O)O)n2C)cc1 | -0.135% | 
O=C(O)CCSCCC(=O)O | 0.194% [at 92.4 µM] | 
O=S(=O)(O)c1cc(O)c(O)c(S(=O)(=O)O)c1 | 0.149% [at 92.4 µM] | 
O=C(c1ccccc1O)c1ccccc1O | -1.52% [at 92.4 µM] | 
COC(=O)Nc1ccc(Cl)c(Cl)c1 | 0.489% [at 92.4 µM] | 
CC[N+](CC)(CC)CCOc1cccc(OCC[N+](CC)(CC)CC)c1OCC[N+](CC)(CC)CC | -0.117% | 
C[C@@H]1C[C@H]2[C@@H]3C[C@H](F)C4=CC(=O)C(Cl)=C[C@]4(C)[C@@]3(F)[C@@H](O)C[C@]2(C)[C@@]1(O)C(=O)CO |  | 4.7 nM (active)
CCCCOCCOC(=O)COc1cc(Cl)c(Cl)cc1Cl | 0.268% [at 92.4 µM] | 
Cc1ccc(-c2ncc(Cl)cc2-c2ccc(S(C)(=O)=O)cc2)cn1 | -1.71% | 
CNC(=O)Nc1ccc(Cl)c(Cl)c1 | -2.96% [at 92.4 µM] | 
CCCCS(=O)(=O)N[C@@H](Cc1ccc(OCCCCC2CCNCC2)cc1)C(=O)O | 5.92% | 
Nc1c2c(nc3c1CCC3)CCCC2 | 1.7% | 
O=C(O)Cc1csc(-c2ccc(Cl)cc2)n1 | 0.32% | 

Structure (SMILES) | activation | Potency
C=C(C)C(=O)OCC(O)CO (stereo not given) | -1.94% | 
CCCCCC(C)N (stereo not given) | 0.285% | 
O=S(=O)(O)c1cccc(S(=O)(=O)O)c1 | -0.49% [at 92.4 µM] | 
C=C[Si](OC(C)=O)(OC(C)=O)OC(C)=O | -0.459% [at 92.4 µM] | 
COC(=O)C1=C(C)NC(C)=C(C(=O)OC(C)C)C1c1cccc2nonc12 (stereo not given) | -3.83% | 
CCCCCCCC1CCCC1=O (stereo not given) | -1.84% [at 92.4 µM] | 
Cc1ccc(-c2ccccc2C#N)cc1 | -0.196% | 
CC1(C)OC[C@@H](COC(=O)CCc2ccc(OC[C@@H](O)CNCCNC(=O)N3CCOCC3)cc2)O1 | 1.59% | 
CCCOC(=O)CC | -2.32% [at 92.4 µM] | 
C[N+](C)(CCOc1ccccc1)Cc1cccs1 | -0.671% | 
CC(C)NNC(=O)c1ccncc1 | -0.363% | 
CC(C)(C)c1ccc(-c2ccc(C(C)(C)C)cc2)cc1 | 0.517% [at 92.4 µM] | 
CC1=NN(c2cccc(S(=O)(=O)O)c2)C(=O)C1 | -1.96% [at 92.4 µM] | 
CCCCCCCCCC[N+](C)(C)[O-] | -2.27% [at 92.4 µM] | 
NC(=O)NC1N=C([O][Al])NC1=O (stereo not given) | -0.403% | 
CCCC(=O)O[C@]1(C(=O)CC)CC[C@H]2[C@@H]3CCC4=CC(=O)CC[C@]4(C)[C@H]3[C@@H](O)C[C@@]21C |  | 13.3 nM (active)
Cc1onc(-c2c(Cl)cccc2Cl)c1C(=O)Cl | 0.0215% | 
CC(C)C1CCC(O)CC1 (stereo not given) | 0.297% [at 92.4 µM] | 
Cc1nc2ccc(CN(C)c3ccc(C(=O)N[C@@H](CCC(=O)O)C(=O)O)s3)cc2c(=O)[nH]1 | -0.672% | 
CC(=O)N1C[C@H](O)C[C@H]1C(=O)O | 0.67% | 
